Screens deposited in PubChem BioAssay by several laboratories.
In the library only some 4.5% were active in any assay of this set; here they are far more common.
ALR H2O2 inh: blocks human ALR sulfhydryl oxidase activity. P55789. purified ALR, DTT oxidation, H2O2 HRP-luminol luminescence. inhibition, % (concentration not given with the values). 3.8% of 290,000 active;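 active means mean replicate inhibition above about 79%, with every replicate also reaching it, limit read from the data; inconclusive means only one of the two criteria met; inactive means mean below limit and not every replicate reaching it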
Target sequence (P55789 whole entry, looked up): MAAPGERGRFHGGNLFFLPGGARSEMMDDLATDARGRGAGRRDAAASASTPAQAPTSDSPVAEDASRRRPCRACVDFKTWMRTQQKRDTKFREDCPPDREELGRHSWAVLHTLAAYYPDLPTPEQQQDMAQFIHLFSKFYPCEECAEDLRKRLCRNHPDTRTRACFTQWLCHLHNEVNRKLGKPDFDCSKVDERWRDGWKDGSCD
HDAC3 inhib: inhibitors of human histone deacetylase 3. O15379. 0.15% of 320,000 active. inhibition, % at 8.3 µM. recombinant HDAC3, fluorogenic peptide/trypsin coupled, fluorescence; in the data active means inhibition above about 26%, passing the limit was not always enough; inconclusive means no clear call, values can overlap the other calls
Target sequence (O15379 whole entry, looked up): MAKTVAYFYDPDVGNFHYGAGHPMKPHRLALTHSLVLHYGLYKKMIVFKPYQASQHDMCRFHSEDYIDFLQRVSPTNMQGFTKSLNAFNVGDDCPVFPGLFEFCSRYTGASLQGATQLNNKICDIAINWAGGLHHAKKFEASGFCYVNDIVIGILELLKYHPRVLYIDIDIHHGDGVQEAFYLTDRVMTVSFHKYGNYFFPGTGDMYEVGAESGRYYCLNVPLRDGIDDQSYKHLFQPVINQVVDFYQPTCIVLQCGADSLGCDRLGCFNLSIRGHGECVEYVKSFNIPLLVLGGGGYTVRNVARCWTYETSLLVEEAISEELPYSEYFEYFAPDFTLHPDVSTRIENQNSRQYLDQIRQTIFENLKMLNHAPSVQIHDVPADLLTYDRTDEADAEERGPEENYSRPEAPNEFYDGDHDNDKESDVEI
Rce1 inhib: inhibitors of yeast Ras-converting enzyme; calls only; yeast membranes, quenched prenylated peptide cleavage fluorescence; 0.27% of 290,000 active; Q03530;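 active means fall in fluorescence gain of 50% or more versus controls, with final raw signal at or below 3038400; inconclusive means same 50% fall but final raw signal above 3038400; inactive means fall in fluorescence gain under 50%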;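 further: plate controls were neutral control wells for no effect and wells lacking membranes for full effect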
Efflux pump inh: antifungal efflux pump inhibition, Nile Red retention. S. cerevisiae Candida pump triplex. inhibition, % at 10 µM. 0.44% of 330,000 active. AID 485275;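 active means plate passing quality check with inhibition over a set limit, or well fluorescence over plate mean plus 4 SD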;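 further: Nile Red retained in pooled yeast measured as flow cytometry median fluorescence; 0% = buffer negative control and 100% = Enniatin B positive control; higher means more Nile Red kept so more efflux inhibition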
GRK2 aptamer HTS: blocks RNA aptamer binding to human GRK2; P25098; bead flow cytometry, FAM-aptamer displacement from GRK2; inhibition of aptamer binding, % at 10 µM; 0.59% of 330,000 active; AID 488847;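 active means inhibition of aptamer binding above 40%, roughly 3 SD of noise, on plates passing a quality check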;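 further: median bead fluorescence of bound FAM aptamer so fluorescent compounds give negative values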
Rtt109 HAT inh: blocks Candida albicans Rtt109/Vps75 acetyltransferase activity | Q5AAJ8 | purified Rtt109/Vps75, ThioGlo CoA-SH fluorescence, 4 h | inhibition, % at 34.9 µM | 0.16% of 330,000 active;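 active means inhibition of at least 50% in every replicate; inconclusive means best replicate reaches 50% inhibition but some replicates fall short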
GRK2 CP1: confirmation of human GRK2 inhibitors displacing RNA aptamer | shares compounds with GRK2 aptamer HTS | AID 504451 | aptamer displacement, % at 10 µM | bead-bound GRK2, FAM-aptamer displacement, flow cytometry | 4% of 2,000 active;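 active means aptamer displacement above 40%, near three times the noise of non-fluorescent compounds, on plates passing quality checks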;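 further: negative values mostly reflect intrinsic compound fluorescence rather than true enhancement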
FAM quench CP1: quenches fluorescent RNA aptamer, GRK2 hit artifact; shares compounds with GRK2 aptamer HTS; Carboxyfluorescein RNA aptamer on beads, flow cytometry quenching; active compounds read low; fluorescence response (% of DMSO), % at 10 µM; 2,000 tested, under 10 active; AID 504580;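 active means compounds that quench the bead-bound fluorescent RNA probe, cutting fluorescence to under half of the solvent control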;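 further: counterscreen run without GRK2 so only probe quenching by compound is measured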
GRK2 confirm 2: human GRK2 inhibition confirmation, cherry pick 2; inhibition of aptamer binding, % at 10 µM; shares compounds with GRK2 aptamer HTS; bead-bound GRK2, FAM-aptamer displacement, flow cytometry; 360 tested, under 10 active; AID 504782;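 active means inhibition of aptamer binding above 40%, about triple the noise seen with nonglowing compounds, on plates passing quality control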;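 further: negative values mostly come from compounds that fluoresce themselves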
FAM quench CP2: counter-screen for GRK2 binding hits: quenchers of fluorescent RNA aptamer; shares compounds with GRK2 aptamer HTS; carboxyfluorescein RNA aptamer beads, flow cytometry quenching; active compounds read low; fluorescence response vs DMSO, % at 10 µM; 360 tested, under 10 active;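 active means response vs DMSO under 50%, meaning signal dropped by over half, treated as fluorescence quencher; inconclusive means no clear call, values can overlap the other calls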;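 further: labelled aptamer on streptavidin beads without GRK2 as a quench counter-screen; 100% = bead fluorescence of DMSO wells and lower means quenching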
An asterisk follows results filed as active; i = inactive; ? = inconclusive; · = no result shown.

SMILES	ALR H2O2 inh	HDAC3 inhib	Rce1 inhib	Efflux pump inh	GRK2 aptamer HTS	Rtt109 HAT inh	GRK2 CP1	FAM quench CP1	others
CC1(C)Cc2c(cnn2-c2cccc(F)c2)C(NC(=O)CSc2ccncc2)C1 (centres undefined)	1.2	9.8	i	2.5	0.0	-8.7	·	·
COC(=O)c1[nH]c2ccc(C)cc2c1NC(=O)CN1CCCc2ccccc21	-14.0	8.8	i	0.6	89.0*	8.0	-6.2	118.3
CCc1ccc(NC(=O)N(C2CCC(C)CC2)C2CCN(C(C)=O)CC2)cc1 (centres undefined)	-5.2	-1.9	i	0.1	57.0*	9.1	3.2	92.6
C[n+]1ccc(/C=C/c2ccc(Br)cc2)cc1	-7.8	12.9	i	0.2	0.0	3.1	·	·
Cc1nc([N+](=O)[O-])cn1CC(=O)Nc1ccc(F)c(Cl)c1	-5.5	-5.4	·	-0.1	51.0*	-6.5	-1.5	94.7
Cc1cc(NC(=O)CSc2ncc(C(=O)O)n2-c2ccc(F)cc2)no1	-7.6	-8.8	·	0.0	0.0	-0.7	·	·
CS(=O)(=O)N(CC(=O)N1CCc2ccccc2C1)c1cccc(Br)c1	-11.1	-6.1	i	0.1	0.0	0.0	·	·
CCN(CC)S(=O)(=O)c1cc(C(=O)Nc2cc(C)[nH]n2)ccc1Cl	·	-2.4	i	0.1	0.0	2.4	·	·
CCN1CCN(CCC2Oc3cc([N+](=O)[O-])ccc3NC2=O)CC1 (centres undefined)	3.2	-2.7	i	0.2	3.0	4.5	·	·
Cc1ccc(C2=NN(S(C)(=O)=O)C(c3cccs3)C2)cc1 (centres undefined)	-0.3	-7.5	i	0.2	2.0	0.3	·	·
Cc1nc(NC(=O)COC(=O)C2=NNC(=O)CC2)c(Cl)cc1Cl	0.8	-1.8	i	-0.1	55.0*	13.4	-0.3	93.8
C=CC[C@H](CC(=O)N(CCO)Cc1ccccc1)C(=O)N[C@H](COC(=O)[C@@H](CC=C)CC(=O)OC(C)(C)C)Cc1c[nH]c2ccccc12	4.8	?	·	-0.2	2.0	5.8	·	·
CCOC(=O)c1cc2cc([N+](=O)[O-])ccc2oc1=O	1.1	·	i	-0.1	5.0	36.5	·	·
CCn1c(CC(=O)Nc2ccccc2)n[nH]c1=S	20.7	-9.9	i	0.3	0.0	-1.8	·	·
O=C(O)Cc1ccc(-c2ccccc2-c2ccccc2)cc1	·	1.8	i	0.0	98.0*	8.0	3.2	103.1
O=C(NCc1ccccc1)c1cccc(NC(=O)C2CCC2)c1	·	·	·	·	·	-3.4	-5.2	136.8
Cc1ccc(S(=O)(=O)N2CCOCC2)cc1NC(=O)COC(=O)c1ccc2c(c1)OCO2	8.6	-5.3	i	0.3	100.0*	-18.9	4.5	67.2
CC(C(=O)OCC(=O)N1CCN(c2ccccc2)CC1)N1C(=O)c2ccccc2C1=O (centres undefined)	12.5	-2.3	·	0.1	3.0	18.5	-1.0	100.4
COc1cccc(OC)c1-c1nn2c(-c3ccco3)nnc2s1	-4.4	-3.5	i	0.3	3.0	2.8	·	·
Cc1ccnn1CCC(=O)N1CCCC(CCC(=O)NCc2ccccc2F)C1 (centres undefined)	0.0	4.0	i	-0.1	3.0	-8.1	-0.1	98.9
O=C(Nc1nccs1)c1ccc(COc2c(F)c(F)cc(F)c2F)cc1	-5.7	-7.2	i	0.0	0.0	4.8	·	·
CC(=O)Nc1ccc(/C=N\NC(=O)CNS(=O)(=O)c2ccc([N+](=O)[O-])cc2)cc1	-18.3	-2.5	i	0.0	0.0	-2.4	·	·
CCOC(=O)C1=C(COC(=O)CCOc2ccc(C)cc2)NC(=O)NC1C (centres undefined)	18.6	3.5	i	-0.2	0.0	-12.4	·	·
O=C(NCCc1ccccc1C(F)(F)F)C1CCC(=O)N(C2CC2)C1 (centres undefined)	-5.3	-2.0	i	0.0	0.0	-16.4	·	·
CC(CNc1nc2ccccc2n2cnnc12)c1ccccc1 (centres undefined)	-6.6	2.2	i	0.4	42.0*	5.4	-2.9	103.0
SMILES	ALR H2O2 inh	HDAC3 inhib	Rce1 inhib	Efflux pump inh	GRK2 aptamer HTS	Rtt109 HAT inh	GRK2 CP1	FAM quench CP1	others
CCOC(=O)CC(NC(=O)c1cc2cc(Br)ccc2oc1=O)c1cccc([N+](=O)[O-])c1 (centres undefined)	·	·	i	0.0	78.0*	3.4	·	·	GRK2 confirm 2=2.8;FAM quench CP2=99.0
CN(C(=O)c1cccc(C#N)c1)c1nnc(-c2ccncc2)s1	·	·	·	·	·	-6.9	-0.1	106.7
O=C(NCCN1CCOCC1)c1cccc(S(=O)(=O)N2CCCCC2)c1	-2.8	9.6	i	0.8	0.0	-0.6	·	·
CCOC(=O)C1CCN(CC(=O)Nc2c(C(=O)OC)[nH]c3cccc(C)c23)CC1	·	-3.2	i	0.0	54.0*	4.7	-4.0	98.2
O=C(CSc1cn(CCNC(=O)c2cccs2)c2ccccc12)NC1CCCC1	10.1	0.5	i	0.1	0.0	-14.9	·	·	GRK2 confirm 2=-0.1;FAM quench CP2=106.0
COc1cccc(-c2c(NC(C)=O)n(C)c3ccccc3c2=O)c1	-0.2	-0.6	i	-0.2	46.0*	0.7	-1.8	100.6
Cc1ccc(N2C(=O)[C@@H]3C(c4ccc(F)cc4)=NO[C@@H]3C2=O)cc1	-2.1	1.4	i	-0.1	4.0	9.4	·	·	GRK2 confirm 2=0.9;FAM quench CP2=102.0
CC1(C)CC(=O)C2=C(C1)NC(=O)NC2c1ccccc1 (centres undefined)	·	-1.6	i	0.0	47.0*	·	-2.1	101.7
CN1CCOC(=O)/C1=N/Nc1cc(Cl)ccc1Cl	-10.1	-3.3	i	0.0	57.0*	0.3	-5.6	96.4
O=C(O)/C=C/C(=O)N(CC1CCCO1)C1CC(=O)N(c2c(Cl)cccc2Cl)C1=O (centres undefined)	2.5	-4.0	i	0.4	3.0	0.1	·	·
CC1(c2ccccc2)CC(C)(C)N2C(=O)Cc3cccc1c32 (centres undefined)	-9.1	3.9	i	-0.1	50.0*	1.5	1.1	99.4
O=C(NCC1CCCO1)C1CCCN1C(=O)Nc1ccc(Cl)c(Cl)c1 (centres undefined)	-5.1	-5.2	i	0.3	53.0*	3.8	-5.1	99.0
COc1ccc(/C(N)=N/OC(=O)CSc2ccc(C)cc2)cc1OC	-4.5	18.4	i	0.3	1.0	-8.3	·	·
Cc1cccc(NC(=O)c2ccc(N3C(=O)C4CCCCC4C3=O)cc2)c1C (centres undefined)	-13.6	-10.3	i	-0.3	0.0	-0.4	·	·
CC(=O)C[C@H](O)CC(=O)[C@H]1OC(=O)CCCCCCc2ccccc21	·	0.1	·	0.2	1.0	-5.6	·	·
